About 2,600 (0.84%) of roughly 310,000 compounds were called active.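 How the source made its calls: active means B-score over 3 SD under the library average, and starting fluorescence ratio not unusually high; inactive means the rest.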 Many of the other results were omitted from the sample, so actives are more common in it than they were. Some structures have more than one record in an assay (separate samples or runs), and their calls can disagree.

Chain of High affinity choline transporter 1 (Homo sapiens) (Q9GZV3 whole entry, looked up): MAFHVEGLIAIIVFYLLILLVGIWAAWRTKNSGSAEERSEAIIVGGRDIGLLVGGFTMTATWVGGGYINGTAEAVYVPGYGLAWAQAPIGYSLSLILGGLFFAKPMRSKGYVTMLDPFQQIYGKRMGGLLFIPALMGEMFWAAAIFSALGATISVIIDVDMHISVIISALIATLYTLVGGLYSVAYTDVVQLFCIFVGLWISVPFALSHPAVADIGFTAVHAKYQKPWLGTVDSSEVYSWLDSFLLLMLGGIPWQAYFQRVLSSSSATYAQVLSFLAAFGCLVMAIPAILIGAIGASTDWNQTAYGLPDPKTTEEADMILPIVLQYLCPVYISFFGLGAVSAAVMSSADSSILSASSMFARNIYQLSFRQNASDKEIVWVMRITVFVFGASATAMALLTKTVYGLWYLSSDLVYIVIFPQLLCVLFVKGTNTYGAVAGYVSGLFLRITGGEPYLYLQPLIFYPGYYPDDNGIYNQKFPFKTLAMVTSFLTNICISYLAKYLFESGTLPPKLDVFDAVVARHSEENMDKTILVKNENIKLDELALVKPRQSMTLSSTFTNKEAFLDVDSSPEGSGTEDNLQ

This assay concerns the target High affinity choline transporter 1 (Homo sapiens) (UniProt Q9GZV3). Put plainly: inhibitors of human choline transporter CHT (AID 488975).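 On B-score: choline stimulus applied at its EC90 after an EC20 pre-addition; B-score computed on integrated fluorescence ratio after choline addition.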 To be noted: CHT-expressing cells, membrane potential dye, choline response, at 10 µM; stronger effect = lower value.
For the molecule `COc1ccc(C(=O)NC(=S)NNC(=O)CCc2ccccc2)cc1`, the B-score is -5.23 (active). For the molecule `CC(=N\NC(=O)c1cc(Br)ccc1O)/C(=N/O)C(=O)Nc1ccccc1`, the B-score entry is “inactive”.

Take `CC1C(=O)N2CCCc3cc(S(=O)(=O)NCc4ccc(F)cc4)cc1c32` (stereo not given): the B-score entry is “inactive”. As to `Cc1ccc(C)c(OCCC(=O)Nc2cccc(S(=O)(=O)N3CCCC3)c2)c1`, the B-score result is “inactive”.

As for `O=C(/C=C\c1cn(-c2ccccc2)nc1-c1cccs1)N1CCOCC1`, the B-score entry is “inactive”.

In the case of `Cc1oc2c(F)c(F)c(F)c(F)c2c1S(=O)(=O)Nc1cccc(C(F)(F)F)c1`, the B-score is -5.14 (active).

`O=C(CC1SC(N2CCCC2)=NC1=O)Nc1ccc(C(=O)NCCc2ccc(F)cc2)cc1` (stereo not given): the B-score entry was “inactive”. As for `O=C(Nc1ccccc1N1CCCC1)c1ccc(F)c(S(=O)(=O)N2CCOCC2)c1`, the B-score result is “inactive”. Take `O=C(OCC(=O)c1c[nH]c2ccccc12)c1cccc(O)c1`: the B-score was -7.81 (active). On to `CC(=O)N1CCc2c(sc(NC(=O)CCS(=O)(=O)c3ccc(C)cc3)c2C(N)=O)C1`, for which the B-score entry is “inactive”. For the molecule `O=C(CCCN1C(=O)/C(=C\c2ccccc2)SC1=S)Nc1ccccc1O`, the B-score entry was “inactive”. On the same count and under the same terms, the result for `O=C(Cc1ccc(Br)cc1)NCCc1ccccc1` reads “inactive”. The same measure, in the same setting: with `CC1CN(S(=O)(=O)c2ccc(C(=O)NN3CCN(C)CC3)cc2)CC(C)O1` (stereo not given) the figure was -5.14 (active); with `CCCCCC(=O)N1CCN(S(=O)(=O)c2ccc3c(c2)OCCCO3)CC1`, “inactive”; with `CCn1c(=O)cc(O)c2ccccc21`, “inactive”. As to `O=C(NCc1ccccn1)Nc1ccc(Cl)cc1`, the B-score entry was “inactive”. With `Cc1ccc(CNC(=O)c2cc(-c3ccccc3C)n(CC3CC(c4cccc([N+](=O)[O-])c4)=NO3)n2)cc1` (stereo not given), the B-score result is “inactive”. As for `OCc1ccc(-c2ccccc2)c(-c2ccccc2)c1`, the B-score entry was “inactive”. With `COC(=O)c1ccccc1NC(=O)Cn1nc(C(F)(F)F)c2c1CCC2`, the B-score is -5.17 (active).

For the molecule `COc1ccc(CCNc2cc(N3CCN(C(=O)c4ccccc4OC)CC3)ccc2[N+](=O)[O-])cc1OC`, the B-score result is “inactive”.

For `O=c1c2ccccc2nnn1CSc1nnnn1-c1ccccc1`, the B-score result was “inactive”. On to `CC(C)C(=O)Nc1cccc(NC(=S)NC(=O)C(c2ccccc2)c2ccccc2)c1`, for which the B-score result is “inactive”. Regarding `O=[N+]([O-])c1ncc(Br)cc1Nc1ccccc1`, the B-score result was “inactive”. In the case of `O=C(Nc1ccc2ccccc2c1)/C(=C/c1cccc(Br)c1)NC(=O)c1ccco1`, the B-score entry was “inactive”. For the molecule `CCc1nc(C)cn1S(=O)(=O)c1cc([N+](=O)[O-])ccc1Cl`, the B-score is -5.38 (active). As for `O=C1c2cccc3cccc(c23)C(=O)N1CCCCCc1n[nH]c(=S)o1`, the B-score was -5.24 (active). Turning to `Cc1cccc(C)c1-n1c(C)cc(/C=C2\C(=O)NN(c3ccccc3)C2=O)c1C`, the B-score result was “inactive”.

For the molecule `CCOc1ccccc1Nc1ccc(C(=O)O)cc1[N+](=O)[O-]`, the B-score entry is “inactive”.

With `CCc1cc2c(NC3CCCC3)ncnc2s1`, the B-score result is “inactive”. For the molecule `COc1ccc(/C=C2\SC(=S)N(CCCC(=O)NC3CCCC3)C2=O)cc1OC`, the B-score entry is “inactive”. As to `O=S(=O)(NCCCc1ccccc1)c1ccc(Br)cc1`, the B-score result is “inactive”. In the case of `CC1(C)CC(=O)c2ccc(O)cc2O1`, the B-score result was “inactive”. For `O=C(N/N=C/c1cc(Br)c(O)c([N+](=O)[O-])c1)C(O)(c1ccccc1)c1ccccc1`, the B-score result is “inactive”. In the case of `CCC(C)c1ccc(NC(=S)NCc2ccccn2)cc1` (stereo not given), the B-score was -9.17 (active). As for `COc1cc(C(=O)N(C)Cc2cccc(OC)c2OC)ccc1OCC(=O)Nc1cccc(C(F)(F)F)c1`, the B-score result was “inactive”. Take `Cc1occc1C(=O)N/N=C/c1ccc(-c2cccc([N+](=O)[O-])c2)o1`: the B-score result is “inactive”. `Cc1nc2ccccc2c(=O)n1-c1ccc(NS(=O)(=O)c2ccc(F)cc2F)cc1`: the B-score result is “inactive”. On the same count and under the same terms, the result for `Cc1c(Cl)c([N+](=O)[O-])nn1CC(=O)NCC1CCCO1` (stereo not given) reads “inactive”; that for `Cc1c(NC(=S)Nc2ccccc2)c(=O)n(-c2ccccc2)n1C`, “inactive”.

As to `CCc1cc2c(N3CCN(c4nnc(CC)s4)CC3)ncnc2s1`, the B-score is -7.24 (active). Consider `Nc1nnc(SCn2nnc3ccccc3c2=O)s1`, for which the B-score result was “inactive”. `COC(=O)c1cc2occc2n1Cc1nc(-c2ccccc2C)oc1C`: the B-score entry is “inactive”. Turning to `O=C(c1c(F)cccc1Cl)N1CCN(S(=O)(=O)c2ccc3c(c2)OCCCO3)CC1`, the B-score is -5.01 (active). For the molecule `O=C(COc1ccccc1Cl)Nc1ccccc1C(=O)NC1CC1`, the B-score result was “inactive”.

Consider `N#CC1(NC(=O)COC(=O)CSc2ccc(F)cc2)CCCCC1`, for which the B-score result was “inactive”. In the case of `CC1(C)S[C@@H]2[C@H](N=CN3CCCCCC3)C(=O)N2[C@H]1C(=O)O`, the B-score result was “inactive”. Regarding `CC1(C)SC2C(NC(=O)COc3ccccc3)C(=O)N2C1C(=O)O` (stereo not given), the B-score was -6.15 (active) and the result was inactive.

For `COc1cc(OC)cc(C(=O)NCCCn2ccnc2)c1`, the B-score result was “inactive”. As for `CS(=O)(=O)N(CC(=O)N1CCN(c2cccc(Cl)c2)CC1)c1ccccc1`, the B-score result is “inactive”.

For `COc1ccc(S(=O)(=O)N2CCCC2CNC(=O)C(=O)NC2CC2)cc1` (stereo not given), the B-score entry was “inactive”.

Turning to `CC1(C)S[C@@H]2[C@H](NC(=O)COc3ccccc3)C(=O)N2C1C(=O)OCc1ccccc1` (stereo not given in full), the B-score entry is “inactive”. For `CCOc1ccc(CCNC(=O)COC(=O)C2CCN(c3ccc(C(F)(F)F)cn3)CC2)cc1OCC`, the B-score result is “inactive”. `COc1ccc(-n2nnnc2SCC(=O)c2ccc(OC)c(OC)c2)cc1`: the B-score entry was “inactive”.

Consider `Cc1ccc(C(=O)CN2C(=O)NC3(CCc4ccccc43)C2=O)c(C)c1` (stereo not given), for which the B-score entry is “inactive”. Same read-out and setting: the result for `CCn1c(SCC(=O)Nc2ccc(OC)c(OC)c2)nnc1-c1c[nH]c2ccccc12` reads “inactive”. Turning to `CCC(=O)Nc1nnc(S(=O)(=O)N(CC(C)C)c2ccccc2)s1`, the B-score was -5.75 (active). Still for that read-out and setting: the result for `O=C(NCC1(N2CCCCC2)CCCCC1)c1ccc(NS(=O)(=O)c2ccc(F)cc2)cc1` reads “inactive”; that for `CC(=O)CC(CC(=O)NC1CCCCC1)c1ccccc1` (stereo not given), “inactive”; that for `O=C(Nc1cccc(C(F)(F)F)c1)c1ccc(N2CCNCC2)c([N+](=O)[O-])c1`, “inactive”. The same measure, in the same setting: with `O=C(/C=C/c1ccc(F)cc1)Nc1cccc(S(=O)(=O)Nc2cccc(C(F)(F)F)c2)c1` the entry was “inactive”; with `CC(C(=O)NC1CCS(=O)(=O)C1)N1C(=O)/C(=C/c2ccc(Cl)cc2)SC1=S` (stereo not given), -8.07 (active). For `O=S(=O)(Cc1cc(Cl)nc(-c2cccnc2)n1)c1ccccc1`, the B-score is -6.86 (active). For the molecule `O=C(Nc1ccccc1)c1ccco1`, the B-score result is “inactive”. In the case of `CCS(=O)(=O)C1=NSC2=NC(=O)/C(=C\c3cc(C)n(-c4cccc(OC)c4)c3C)C(=N)N21`, the B-score entry was “inactive”.
